# Test results reported in PMC7862700, “An all-to-all approach to the identification of sequence-specific readers for epigenetic DNA modifications on cytosine”.
# Columns and labels:
# Assay in all cases: DAPPL (digital affinity profiling via proximity ligation, sequencing); 10 mM Tris-HCl pH 7.5, 50 mM NaCl, 1 mM DTT, 4% glycerol, room temperature, 30 min; GST-TFs on glutathione beads, 16-mer random dsDNA library, 0.1% formaldehyde crosslink after washing; high values mean tight binding
# FEV = biological target: T1, FEV (Homo sapiens, UniProt Q99581 1-238); details: protein: recombinant; tags: N-terminal GST; dsDNA, one strand shown
# T1 sequence: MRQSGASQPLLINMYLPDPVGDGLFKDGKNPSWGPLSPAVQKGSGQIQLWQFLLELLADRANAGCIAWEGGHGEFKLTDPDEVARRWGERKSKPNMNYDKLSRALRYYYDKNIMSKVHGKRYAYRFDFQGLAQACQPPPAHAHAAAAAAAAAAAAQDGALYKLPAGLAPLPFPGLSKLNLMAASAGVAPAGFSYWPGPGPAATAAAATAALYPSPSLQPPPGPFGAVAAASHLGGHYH
# In short: (§1)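 Human transcription factors were made in yeast as GST fusions, captured on glutathione beads and barcoded with DNA. With a tag-only sample included, the pool was incubated with 200 nmole of a random double-stranded 16-mer DNA library in Tris/NaCl/DTT/glycerol buffer at room temperature for 30 min, then crosslinked with 0.1% formaldehyde after washing, ligated by proximity, amplified and sequenced. For binding signal, each hexamer's read frequency for a factor is divided by its frequency for the tag-only sample.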
# ETV5 = ETV5 (Homo sapiens, UniProt P41161 1-510); details: protein: recombinant; tags: N-terminal GST; dsDNA, one strand shown
# In short: as §1
# HSF1 = HSF1 (Homo sapiens, UniProt Q00613 1-529); details: protein: recombinant; tags: N-terminal GST; chain copies: 3; dsDNA, one strand shown
# In short: as §1
# SPIC = biological target: T2, SPIC (Homo sapiens, UniProt Q8N5J4 1-248); details: protein: recombinant; tags: N-terminal GST; dsDNA, one strand shown
# T2 sequence: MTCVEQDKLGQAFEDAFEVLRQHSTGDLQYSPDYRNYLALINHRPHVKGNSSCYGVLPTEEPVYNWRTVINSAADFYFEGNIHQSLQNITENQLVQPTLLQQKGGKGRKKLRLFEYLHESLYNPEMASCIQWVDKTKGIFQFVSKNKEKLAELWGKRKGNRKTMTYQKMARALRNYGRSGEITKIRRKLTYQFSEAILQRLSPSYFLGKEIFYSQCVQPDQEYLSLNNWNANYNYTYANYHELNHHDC
# In short: as §1
# ELF4 = ELF4 (Homo sapiens, UniProt Q99607 1-663); details: protein: recombinant; tags: N-terminal GST; dsDNA, one strand shown
# In short: as §1
# ELK4 = biological target: T3, ELK4 (Homo sapiens, UniProt P28324-2 1-405); details: protein: recombinant; tags: N-terminal GST; dsDNA, one strand shown
# T3 sequence: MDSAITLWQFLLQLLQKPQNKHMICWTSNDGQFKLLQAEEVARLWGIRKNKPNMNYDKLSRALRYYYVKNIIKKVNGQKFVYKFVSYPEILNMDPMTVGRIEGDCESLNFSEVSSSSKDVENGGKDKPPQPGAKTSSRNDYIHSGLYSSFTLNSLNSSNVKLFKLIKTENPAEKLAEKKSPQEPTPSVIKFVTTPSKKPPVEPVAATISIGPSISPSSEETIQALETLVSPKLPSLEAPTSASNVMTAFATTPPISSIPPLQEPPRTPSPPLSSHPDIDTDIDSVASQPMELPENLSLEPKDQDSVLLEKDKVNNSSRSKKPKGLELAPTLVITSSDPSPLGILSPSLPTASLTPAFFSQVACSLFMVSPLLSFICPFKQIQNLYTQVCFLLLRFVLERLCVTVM
# In short: as §1
# ETV2 = biological target: T4, ETV2 (Homo sapiens, UniProt O00321 1-342); details: protein: recombinant; tags: N-terminal GST; dsDNA, one strand shown
# T4 sequence: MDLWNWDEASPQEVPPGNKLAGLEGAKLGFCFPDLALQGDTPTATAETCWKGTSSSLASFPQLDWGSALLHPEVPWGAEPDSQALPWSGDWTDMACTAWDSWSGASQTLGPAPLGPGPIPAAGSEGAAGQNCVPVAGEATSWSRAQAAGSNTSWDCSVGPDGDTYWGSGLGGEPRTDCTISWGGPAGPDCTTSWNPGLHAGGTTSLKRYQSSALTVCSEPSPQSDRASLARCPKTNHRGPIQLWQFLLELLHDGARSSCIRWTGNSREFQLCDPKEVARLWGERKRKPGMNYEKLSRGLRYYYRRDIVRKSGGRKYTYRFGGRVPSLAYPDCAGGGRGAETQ
# In short: as §1
# ELF3 = biological target: T5, ELF3 (Homo sapiens, UniProt P78545 1-371); details: protein: recombinant; tags: N-terminal GST; dsDNA, one strand shown
# T5 sequence: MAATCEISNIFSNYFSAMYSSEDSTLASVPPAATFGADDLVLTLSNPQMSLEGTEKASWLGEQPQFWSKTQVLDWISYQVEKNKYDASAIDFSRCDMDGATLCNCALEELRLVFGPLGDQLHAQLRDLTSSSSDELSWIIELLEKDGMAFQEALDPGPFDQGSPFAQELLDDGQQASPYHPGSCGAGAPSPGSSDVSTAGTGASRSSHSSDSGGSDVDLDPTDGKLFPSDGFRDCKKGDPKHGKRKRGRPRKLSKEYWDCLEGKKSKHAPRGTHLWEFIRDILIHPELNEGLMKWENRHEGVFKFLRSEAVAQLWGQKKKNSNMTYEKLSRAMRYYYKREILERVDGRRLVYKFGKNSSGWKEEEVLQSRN
# In short: as §1
# CRX = CRX (Homo sapiens, UniProt O43186 1-299); details: protein: recombinant; tags: N-terminal GST; dsDNA, one strand shown
# In short: as §1
# CRX, sequence (O43186 whole entry): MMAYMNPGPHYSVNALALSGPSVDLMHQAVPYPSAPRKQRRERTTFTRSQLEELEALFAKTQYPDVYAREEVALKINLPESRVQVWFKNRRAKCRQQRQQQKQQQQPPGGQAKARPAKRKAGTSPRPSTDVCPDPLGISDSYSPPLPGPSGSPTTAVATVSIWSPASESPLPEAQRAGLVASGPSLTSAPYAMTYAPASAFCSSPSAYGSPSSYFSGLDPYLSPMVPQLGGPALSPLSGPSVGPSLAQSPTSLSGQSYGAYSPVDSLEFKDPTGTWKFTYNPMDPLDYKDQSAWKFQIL
# HSF1, sequence (Q00613 whole entry): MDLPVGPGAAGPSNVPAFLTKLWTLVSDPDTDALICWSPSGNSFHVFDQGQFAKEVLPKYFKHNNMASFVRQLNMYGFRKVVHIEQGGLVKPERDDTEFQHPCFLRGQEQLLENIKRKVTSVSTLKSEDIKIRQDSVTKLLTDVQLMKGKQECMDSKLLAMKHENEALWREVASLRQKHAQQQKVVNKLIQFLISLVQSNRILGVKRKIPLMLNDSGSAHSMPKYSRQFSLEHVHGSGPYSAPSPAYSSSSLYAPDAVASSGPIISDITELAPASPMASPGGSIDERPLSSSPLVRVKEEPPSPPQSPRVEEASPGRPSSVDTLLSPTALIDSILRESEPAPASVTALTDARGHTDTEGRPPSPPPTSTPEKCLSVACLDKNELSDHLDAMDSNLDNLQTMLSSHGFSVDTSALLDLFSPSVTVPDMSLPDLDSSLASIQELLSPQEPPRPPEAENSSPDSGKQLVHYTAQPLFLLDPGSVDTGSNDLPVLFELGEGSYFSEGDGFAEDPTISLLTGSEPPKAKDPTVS
# ETV5, sequence (P41161 whole entry): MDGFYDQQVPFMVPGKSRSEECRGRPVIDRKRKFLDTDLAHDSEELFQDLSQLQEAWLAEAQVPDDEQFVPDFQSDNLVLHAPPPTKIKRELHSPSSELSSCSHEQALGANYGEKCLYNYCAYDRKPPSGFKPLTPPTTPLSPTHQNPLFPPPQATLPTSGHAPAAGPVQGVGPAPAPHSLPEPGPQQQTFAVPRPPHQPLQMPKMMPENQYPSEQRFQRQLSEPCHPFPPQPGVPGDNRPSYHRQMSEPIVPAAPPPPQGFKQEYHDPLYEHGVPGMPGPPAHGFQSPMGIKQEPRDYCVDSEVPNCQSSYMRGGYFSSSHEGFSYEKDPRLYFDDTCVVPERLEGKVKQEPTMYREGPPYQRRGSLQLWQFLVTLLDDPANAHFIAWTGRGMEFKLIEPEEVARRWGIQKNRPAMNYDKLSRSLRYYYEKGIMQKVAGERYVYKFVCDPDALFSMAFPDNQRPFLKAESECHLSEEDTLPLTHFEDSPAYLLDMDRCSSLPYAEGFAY
# ELF4, sequence (Q99607 whole entry): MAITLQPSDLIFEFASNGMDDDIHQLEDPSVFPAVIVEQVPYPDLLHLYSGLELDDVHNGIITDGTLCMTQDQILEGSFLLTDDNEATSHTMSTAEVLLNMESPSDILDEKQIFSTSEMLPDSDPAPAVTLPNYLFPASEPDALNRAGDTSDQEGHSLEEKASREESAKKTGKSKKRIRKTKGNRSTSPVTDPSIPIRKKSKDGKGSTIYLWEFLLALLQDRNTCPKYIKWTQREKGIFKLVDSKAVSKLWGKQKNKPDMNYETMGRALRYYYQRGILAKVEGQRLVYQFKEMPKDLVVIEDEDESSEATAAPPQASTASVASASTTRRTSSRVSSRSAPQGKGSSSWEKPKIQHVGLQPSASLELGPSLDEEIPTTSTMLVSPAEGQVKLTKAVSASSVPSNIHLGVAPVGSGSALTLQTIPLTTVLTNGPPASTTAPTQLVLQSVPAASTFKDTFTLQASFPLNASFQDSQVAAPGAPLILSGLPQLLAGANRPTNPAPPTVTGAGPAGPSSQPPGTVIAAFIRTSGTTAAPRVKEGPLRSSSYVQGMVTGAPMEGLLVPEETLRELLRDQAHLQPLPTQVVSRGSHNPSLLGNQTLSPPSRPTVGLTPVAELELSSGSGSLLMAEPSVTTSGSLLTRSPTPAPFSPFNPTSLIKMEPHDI
sequence,measurement,setting,value
GCACTA,binding signal,FEV,"1.19 fold enrichment (6-mer frequency, TF over GST control)"
same,binding signal,ETV5,"1.13 fold enrichment (6-mer frequency, TF over GST control)"
same,binding signal,HSF1,"1.11 fold enrichment (6-mer frequency, TF over GST control)"
same,binding signal,SPIC,"1.12 fold enrichment (6-mer frequency, TF over GST control)"
same,binding signal,ELF4,"1.27 fold enrichment (6-mer frequency, TF over GST control)"
same,binding signal,ELK4,"1.13 fold enrichment (6-mer frequency, TF over GST control)"
same,binding signal,ETV2,"1.22 fold enrichment (6-mer frequency, TF over GST control)"
same,binding signal,ELF3,"1.29 fold enrichment (6-mer frequency, TF over GST control)"
same,binding signal,CRX,"1.17 fold enrichment (6-mer frequency, TF over GST control)"
